Several values for one entry are separate records, joined by “and”; a condition that tells them apart may be missing. Identical values can stand only once. The whole screen tested about 5,500 compounds, of which about 2,000 (36%) were called active. Another 18% or so got no clear call; they are omitted. Cut-off read from the data, not from the text of the source: active = normalized growth mostly below about 0.91 (no sharp cut-off); inconclusive = no clear call, values can overlap the other calls; inactive = mostly above about 0.92. The list shows a part of the results.
Experiment: chemical genetic growth profiling, strain panel (AID 1159580);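 note: tested at 20 µM; growth read once vehicle control cultures reached saturation at 30 °C; 1 = growth at the plate median or of vehicle wells; lower values mean less growth of the strain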
Conditions: growth OD

Measured: normalized growth

C/C1=C\CCC(=O)C2CC(C)(C)C2CC1 (stereo unspecified)
inactive: S. cerevisiae deletion strains, locus YBR021W, strain FUR4, hits give low values 0.997 | S. cerevisiae deletion strains, locus YBR229C, strain ROT2, hits give low values 1.02 | S. cerevisiae deletion strains, locus YCL029C, strain bik1, hits give low values 1.03 | S. cerevisiae deletion strains, locus YDL035C, strain GPR1, hits give low values 0.999 | S. cerevisiae deletion strains, locus YDL074C, strain BRE1, hits give low values 1.02 | S. cerevisiae deletion strains, locus YDL101C, strain DUN1, hits give low values 1.03 | S. cerevisiae deletion strains, locus YDL134C, strain PPH21, hits give low values 1.04 | S. cerevisiae deletion strains, locus YDL185W, strain tfp1, hits give low values 1.03 | S. cerevisiae deletion strains, locus YDL192W, strain arf1, hits give low values 1.01 | S. cerevisiae deletion strains, locus YDR101C, strain arx1, hits give low values 1 | S. cerevisiae deletion strains, locus YDR162C, strain NBP2, hits give low values 1.03 | S. cerevisiae deletion strains, locus YDR318W, strain mcm21, hits give low values 1.03 | S. cerevisiae deletion strains, locus YDR388W, hits give low values 1.03 | S. cerevisiae deletion strains, locus YDR502C, strain sam2, hits give low values 1.03 | S. cerevisiae deletion strains, locus YEL061C, strain CIN8, hits give low values 1.02 | S. cerevisiae deletion strains, locus YER110C, hits give low values 1.04 | S. cerevisiae deletion strains, locus YER155C, strain BEM2, hits give low values 1.01 | S. cerevisiae deletion strains, locus YER167W, strain BCK2, hits give low values 1.01 | S. cerevisiae deletion strains, locus YGL078C, strain dbp3, hits give low values 1.02 | S. cerevisiae deletion strains, locus YGL086W, strain mad1, hits give low values 1.02 | S. cerevisiae deletion strains, locus YGL248W, strain PDE1, hits give low values 1.03 | S. cerevisiae deletion strains, locus YGR135W, strain pre9, hits give low values 1.07 | S. cerevisiae deletion strains, locus YGR252W, strain gcn5, hits give low values 1 | S. cerevisiae deletion strains, locus YHR030C, strain SLT2, hits give low values 1.02 and 1.01 | S. cerevisiae deletion strains, locus YHR079C, strain IRE1 (second series), hits give low values 1.02 | S. cerevisiae deletion strains, locus YHR079C, strain IRE1, hits give low values 1.01 | S. cerevisiae deletion strains, locus YHR094C, strain hxt1, hits give low values 1.02 | S. cerevisiae deletion strains, locus YHR129C, strain ARP1, hits give low values 1.01 | S. cerevisiae deletion strains, locus YHR200W, strain rpn10, hits give low values 1.03 | S. cerevisiae deletion strains, locus YIL066C, strain RNR3, hits give low values 1.02 | S. cerevisiae deletion strains, locus YIL073C, strain SPO22, hits give low values 1.08 | S. cerevisiae deletion strains, locus YIL125W, strain kgd1, hits give low values 1.02 | S. cerevisiae deletion strains, locus YIR030C, strain dcg1, hits give low values 1.02 | S. cerevisiae deletion strains, locus YJL095W, strain BCK1, hits give low values 1.07 and 1.02 | S. cerevisiae deletion strains, locus YJL134W, strain LCB3, hits give low values 1.02 | S. cerevisiae deletion strains, locus YJL168C, strain set2, hits give low values 1.02 | S. cerevisiae deletion strains, locus YJL187C, strain SWE1 (second series), hits give low values 1.04 | S. cerevisiae deletion strains, locus YJR043C, strain POL32, hits give low values 1.01 | S. cerevisiae deletion strains, locus YJR066W, strain TOR1, hits give low values 0.954 | S. cerevisiae deletion strains, locus YKL009W, strain mrt4, hits give low values 0.982 | S. cerevisiae deletion strains, locus YKL068W, hits give low values 1.02 | S. cerevisiae deletion strains, locus YKL085W, strain MDH1 (second series), hits give low values 1.01 | S. cerevisiae deletion strains, locus YKL085W, strain MDH1, hits give low values 1.01 | S. cerevisiae deletion strains, locus YKL190W, strain CNB1, hits give low values 1.01 | S. cerevisiae deletion strains, locus YKR001C, strain vps1, hits give low values 1.04 | S. cerevisiae deletion strains, locus YLR039C, strain RIC1, hits give low values 1.09 | S. cerevisiae deletion strains, locus YLR058C, strain SHM2, hits give low values 1.02 | S. cerevisiae deletion strains, locus YLR102C, strain apc9, hits give low values 1.02 | S. cerevisiae deletion strains, locus YLR113W, strain HOG1, hits give low values 1.03 | S. cerevisiae deletion strains, locus YLR262C, strain YPT6, hits give low values 1.1 | S. cerevisiae deletion strains, locus YLR268W, strain sec22, hits give low values 1.01 | S. cerevisiae deletion strains, locus YLR342W, strain FKS1 (second series), hits give low values 1.03 | S. cerevisiae deletion strains, locus YLR371W, strain rom2, hits give low values 1.04 | S. cerevisiae deletion strains, locus YLR418C, strain cdc73, hits give low values 1.04 | S. cerevisiae deletion strains, locus YML016C, strain PPZ1, hits give low values 1.03 | S. cerevisiae deletion strains, locus YML032C, strain rad52, hits give low values 1.02 | S. cerevisiae deletion strains, locus YML124C, strain tub3, hits give low values 1.02 | S. cerevisiae deletion strains, locus YMR078C, strain ctf18, hits give low values 1.02 | S. cerevisiae deletion strains, locus YMR223W, strain ubp8, hits give low values 1.01 | S. cerevisiae deletion strains, locus YMR307W, strain GAS1, hits give low values 1.09 | S. cerevisiae deletion strains, locus YNL067W, strain RPL9B, hits give low values 1.03 | S. cerevisiae deletion strains, locus YNL183C, strain NPR1, hits give low values 0.954 | S. cerevisiae deletion strains, locus YNL233W, strain BNI4, hits give low values 1.05 | S. cerevisiae deletion strains, locus YNL250W, strain rad50, hits give low values 1.07 | S. cerevisiae deletion strains, locus YNL271C, strain bni1, hits give low values 1.02 | S. cerevisiae deletion strains, locus YNL298W, strain CLA4, hits give low values 1.01 | S. cerevisiae deletion strains, locus YNL307C, strain MCK1, hits give low values 1.03 | S. cerevisiae deletion strains, locus YNR052C, strain pop2, hits give low values 1.04 | S. cerevisiae deletion strains, locus YOL006C, strain TOP1, hits give low values 1.1 | S. cerevisiae deletion strains, locus YOL012C, strain htz1 1.02 | S. cerevisiae deletion strains, locus YOL147C, strain pex11, hits give low values 1.01 | S. cerevisiae deletion strains, locus YOR061W, strain CKA2, hits give low values 1.02 | S. cerevisiae deletion strains, locus YOR069W, strain VPS5, hits give low values 1.02 | S. cerevisiae deletion strains, locus YOR136W, strain idh2, hits give low values 1.02 | S. cerevisiae deletion strains, locus YOR144C, strain elg1, hits give low values 1.02 | S. cerevisiae deletion strains, locus YOR184W, strain ser1, hits give low values 1 | S. cerevisiae deletion strains, locus YOR231W, strain MKK1, hits give low values 1 | S. cerevisiae deletion strains, locus YOR316C, strain cot1, hits give low values 1.03 | S. cerevisiae deletion strains, locus YPL055C, strain LGE1, hits give low values 1.05 | S. cerevisiae deletion strains, locus YPL256C, strain CLN2, hits give low values 0.999 | S. cerevisiae deletion strains, locus YPR119W, strain clb2, hits give low values 1.02 | S. cerevisiae deletion strains, locus YPR141C, strain kar3, hits give low values 1.03 | S. cerevisiae deletion strains, locus YPR163C, strain tif3, hits give low values 1.02 | S. cerevisiae deletion strains, locus YPR167C, strain met16, hits give low values 1.02 | S. cerevisiae deletion strains, strain wtn01, hits give low values 1.02 | S. cerevisiae strains, strain wild type, hits give low values 1.03
